The values that follow come from article PMC3795721, “Screening for Protein-DNA Interactions by Automatable DNA-Protein Interaction ELISA”.

This assay deals with AT4G31550 (Arabidopsis thaliana, UniProt Q9SV15 228-325). Kind of assay: DPI-ELISA; DPI-ELISA, streptavidin 384-well plate, 1-2 pmol biotinylated dsDNA per well, crude native E. coli extract, anti-His detection; buffer as in Brand et al. [46],; high values mean tight binding. Conditions: tags: C-terminal His (pET-DEST42); label: 5' biotin on forward strand; dsDNA, one strand shown.
Chain of AT4G31550 (Q9SV15 228-325): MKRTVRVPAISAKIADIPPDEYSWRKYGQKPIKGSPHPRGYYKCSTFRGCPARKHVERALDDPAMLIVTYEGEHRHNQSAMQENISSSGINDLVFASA
Take AAAAAATATATTTTCAGCTTTAATCTAAAA: the binding signal came to 0.685 ± 0.106 absorbance.
Sequence AAAAAATATTCCGCTTTTGGCTGAATAAAA displayed a binding signal of 0.635 ± 0.0636 absorbance.
AAAAAACCCGGTTGGAGAAAATAATTAAAA registered a binding signal of 0.55 ± 0.127 absorbance.
The result for AAAAAATTCGTATCTGTACCCTATGCAAAA reads 0.79 ± 0.283 absorbance.
In the case of AAAAAAATCTTTGCGTCGAGATTCTTAAAA it was 0.59 ± 0.0707 absorbance; in that of AAAAAAACGATACGGTATCTAGAAAA, 0.525 ± 0.0495 absorbance.
The result for AAAAAATTTCTCCTTCTTTGTTCTTCAAAA reads 0.66 ± 0.141 absorbance; that for AAAAAATCTGTTCTCGTTTCCCCTTCAAAA, 0.805 ± 0.262 absorbance.
AAAAAACCGCTTACATTGCGTTGTCGAAAA: the binding signal was determined as 0.605 ± 0.0495 absorbance.
Sequence AAAAAATTCACTTTTACCTTTGTGTTAAAA came in with a binding signal of 0.555 ± 0.0919 absorbance.
Sequence AAAAAAGGTCCAGTCCACGTCATCAGAAAA displayed a binding signal of 1.84 ± 0.431 absorbance.
AAAAAAGGTGAGGAAGTTGGGTATGGAAAA registered a binding signal of 0.64 ± 0.0566 absorbance.
In the case of AAAAAAAACTCCCATACTACAACCGAAAAA it was 0.53 ± 0.099 absorbance; in that of AAAAAATGTTTTTTAGAGGTGTGCAAAAAA, 0.57 ± 0.0849 absorbance; in that of AAAAAAGAAATACCAGAAACTATCATAAAA, 0.705 ± 0.219 absorbance.
The sequence AAAAAAAACGTCTGGCGGGGTTGAGAAAAA came in with a binding signal of 0.65 ± 0.113 absorbance.
In the case of AAAAAAATGATTTGCAGATCTCCGAGAAAA it was 0.935 ± 0.488 absorbance; in that of AAAAAATCATTTTATTTTGCCTTTCTAAAA, 0.56 ± 0.127 absorbance.
On to AAAAAAGAGTGGTTTATTAATGTATAAAAA, for which the binding signal was determined as 0.74 ± 0.184 absorbance.
In the case of AAAAAATTACGTTTGTATTTGTAAAA it was 0.555 ± 0.0636 absorbance; in that of AAAAAAGCGGTAGATGCGCAACTGTGAAAA, 0.6 ± 0.127 absorbance.
Turning to AAAAAACCTACGATGGTTCTGATCTTAAAA, the binding signal was determined as 0.655 ± 0.12 absorbance.
As to AAAAAATGTGGTTACGGCCTCGATGAAAAA, the binding signal came out at 0.565 ± 0.106 absorbance.
In the case of AAAAAACTCGTACATCTATCGCTACGAAAA it was 0.54 ± 0.0849 absorbance; in that of AAAAAATAAATCGCGGCTACTGCTTCAAAA, 0.55 ± 0.141 absorbance; in that of AAAAAATGAATCAATTTTTGGGCTTTAAAA, 0.52 ± 0.113 absorbance.
Sequence AAAAAAGCGTAAGCCTTGACAGTCGTAAAA showed a binding signal of 0.725 ± 0.106 absorbance.
In the case of AAAAAATAATTACAAGTCGGCTCCACAAAA, the binding signal amounted to 0.69 ± 0.0707 absorbance.
As to AAAAAATCTTACCCCTCCGCTTCTATAAAA, the binding signal stood at 0.72 ± 0.255 absorbance.
Sequence AAAAAAACTCTCCGGGTACAATTGCAAAAA returned a binding signal of 0.605 ± 0.205 absorbance.
The result for AAAAAATTTGGTCTTCGTCCTCGCTTAAAA reads 0.9 ± 0.0707 absorbance; that for AAAAAATTCCTGTCCGCTCTCGCTCCAAAA, 0.685 ± 0.148 absorbance.
Take AAAAAATTTTGTTTTTGCTTTTCCTTAAAA: the binding signal is 0.38 ± 0.0566 absorbance.
On to AAAAAAATCAGCCTGACTCTGGGCGTAAAA, for which the binding signal was 0.71 ± 0.141 absorbance.
AAAAAATACGTCTACGTGGTTGTCGTAAAA gave a binding signal of 0.72 ± 0.127 absorbance.
In the case of AAAAAATCAACCATTATGGTATTACTAAAA it was 0.79 ± 0.212 absorbance; in that of AAAAAAGTAGGTGCTGATGCTGGCCGAAAA, 0.59 ± 0.0141 absorbance.
